Among all 220,000 compounds or so, about 910 (0.41%) were called active. Shown is part of a subset that was picked to be rich in actives. Measured potencies and affinities stand elsewhere. Values without a mark were called inactive.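 How the source made its calls: active means primary inhibition above the hit cutoff, then over 50% inhibition at one or more dose response concentrations (cut at about 23% in these data, passing the limit was not always enough); inconclusive means conflicting primary data, or primary hits not chosen for dose response; inactive means low primary inhibition, or under 50% at every dose.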
target: Aminopeptidase N (Plasmodium falciparum (isolate 3D7)) (UniProt O96935); assay: malaria alanyl aminopeptidase activity blockers – biochemical, fluorogenic H-Leu-NHMec substrate, 1536-well (AID 1445); conditions: recombinant M1AAP, H-Leu-NHMec fluorogenic kinetic assay; at 30 µM, hits give high values unless noted;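 further: plate controls were DMSO full reaction for no effect and no enzyme background for full effect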
Sequence (O96935 whole entry, looked up): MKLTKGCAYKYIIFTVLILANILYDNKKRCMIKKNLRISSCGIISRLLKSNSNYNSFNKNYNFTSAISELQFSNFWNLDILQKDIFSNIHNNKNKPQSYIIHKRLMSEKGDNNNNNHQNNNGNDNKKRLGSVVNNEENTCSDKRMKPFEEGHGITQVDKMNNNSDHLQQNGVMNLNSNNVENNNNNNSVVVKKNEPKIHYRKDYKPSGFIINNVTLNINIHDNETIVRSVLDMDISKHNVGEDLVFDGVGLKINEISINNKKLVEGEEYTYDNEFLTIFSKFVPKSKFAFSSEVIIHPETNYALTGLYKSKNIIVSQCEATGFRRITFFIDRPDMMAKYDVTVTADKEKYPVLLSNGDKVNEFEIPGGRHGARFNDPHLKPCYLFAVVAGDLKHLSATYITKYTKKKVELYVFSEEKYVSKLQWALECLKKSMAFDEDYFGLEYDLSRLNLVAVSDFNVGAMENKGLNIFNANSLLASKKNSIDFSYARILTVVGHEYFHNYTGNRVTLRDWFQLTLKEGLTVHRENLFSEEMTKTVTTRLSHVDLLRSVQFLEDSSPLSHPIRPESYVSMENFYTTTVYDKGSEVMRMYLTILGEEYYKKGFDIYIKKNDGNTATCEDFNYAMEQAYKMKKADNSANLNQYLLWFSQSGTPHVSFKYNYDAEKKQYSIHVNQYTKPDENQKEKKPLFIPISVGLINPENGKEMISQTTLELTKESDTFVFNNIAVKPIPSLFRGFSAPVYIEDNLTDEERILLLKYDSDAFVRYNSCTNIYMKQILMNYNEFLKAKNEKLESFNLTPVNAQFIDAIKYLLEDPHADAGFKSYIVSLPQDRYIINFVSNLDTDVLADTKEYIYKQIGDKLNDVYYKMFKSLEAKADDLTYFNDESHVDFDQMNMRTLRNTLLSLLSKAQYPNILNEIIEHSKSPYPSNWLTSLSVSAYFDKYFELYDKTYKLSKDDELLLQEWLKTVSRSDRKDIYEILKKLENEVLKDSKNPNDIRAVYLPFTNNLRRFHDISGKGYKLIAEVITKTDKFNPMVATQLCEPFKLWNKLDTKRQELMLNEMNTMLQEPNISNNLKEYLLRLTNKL

| SMILES | inhibition |
| --- | --- |
| COCC(=O)N(Cc1cc2cc(OC)ccc2[nH]c1=O)c1ccccc1 | 7% |
| CC(C)(C)NC(=O)COC(=O)c1nsc(Cl)c1Cl | 0.52% |
| CCC(C)NCCCCOc1cc(C)cc(C(C)C)c1 (stereo unspecified) | 3.28% |
| O=C(O)CCCC(=O)N1N=C(c2ccccc2)CC1c1cccs1 (stereo unspecified) | -2.7% |
| Cc1c(C(=O)OCc2ccccc2)[nH]c2c1C(=O)CC(c1ccco1)C2 (stereo unspecified) | 6.2% |
| CC1(CC(=O)N/N=C/c2cc3c(cc2Br)OCO3)OCCO1 | 9.79% |
| COc1cccc(C2=NN(C(=O)CCCC(=O)O)C(c3cccs3)C2)c1 (stereo unspecified) | 2.4% |
| Cc1cccc(NC(=O)CCCN2C(=O)c3ccccc3C2=O)n1 | -6.68% |
| CSc1ncc(Cl)c(C(=O)Nc2ccc(NC(C)=O)cc2)n1 | 1.65% |
| CC1=CC2=NC(=O)/C(=C\c3cccn3CCOc3cc(C)cc(C)c3)C(=N)N2O1 | 4.33% |
| CCCCc1cc(=O)oc2cc(OCc3nn[nH]n3)c(Cl)cc12 | 6.21% |
| COCc1cc(C)nc(OCC(=O)N/N=C/c2ccc(O)cc2O)c1C#N | -7.94% |
| CC(C)C(=O)N1CCC(CN=Cc2c(O)n(C3CCCCC3)c(=O)n(C3CCCCC3)c2=O)CC1 | 27% (active) |
| O=[N+]([O-])c1ccc2c(c1)oc1ccccc12 | -3.55% |
| COc1ccc(CC(NC(C)=O)C(=O)NC2CCN(c3c(Cc4ccccc4)c(C)nc4ncnn34)CC2)c(OC)c1 (stereo unspecified) | -2.17% |
| Cc1cc(C)cc(-n2cccc2/C=C2/C(=N)N3C(=NC2=O)SN=C3S(C)(=O)=O)c1 | 18.4% |
| COc1cc(/C=C2/SC(=S)N(CC(=O)Nc3nc4ccccc4s3)C2=O)cc(OC)c1OC | 6.28% |
| CC(C(=O)Nc1ccc(S(=O)(=O)N2CCCC2)cc1)N1CCN(C(=O)c2ccco2)CC1 (stereo unspecified) | 35.6% (active) |
| CN(C)c1ccc(/C=N/NC(=O)c2cccc(N3CCCC3=O)c2)cc1 | 4.11% |
| O=C(Nc1ccc2nn(-c3ccccc3)nc2c1)c1cccs1 | -15.1% |
| O=C(NCc1ccccc1)C1CCN(C(=O)NCc2ccccc2)CC1 | 17.5% |
| CN(C)/C=C(\C=O)c1onc(-c2ccccc2Cl)c1C#N | 6.68% |
| CCc1nc2sc3c(c2c(=O)n1N)CC(C)(C)OC3 | -0.3% |

| SMILES | inhibition |
| --- | --- |
| CCOC(=O)CC1C(=O)NCCN1S(=O)(=O)c1ccc(C)cc1 (stereo unspecified) | -1.42% |
| N#Cc1nc(-c2ccco2)oc1NCCCN1CCOCC1 | 6.97% |
| CS(=O)(=O)N1CCN(c2ccc(NC(=S)NC(=O)c3ccccc3[N+](=O)[O-])cc2)CC1 | 2.8% |
| O=C(c1ccccc1)N1CCC(O)(c2ccc3c(c2)OCO3)CC1 | -2.13% |
| CCOC(=O)NC(=O)/C(C#N)=N\Nc1cccc(Cl)c1 | 1.92% |
| Cc1ccc(C2C(=O)N(C3CCC(C)CC3)CC(=O)N2C2CC2)cc1 (stereo unspecified) | 6.72% |
| CC(=O)Nc1ccccc1-c1nc2ccc(C(=O)N3CCN(c4ccccc4)CC3)cc2[nH]c1=O | 28% (active) |
| CC(CCC(=O)O)C1CC[C@@]2(C)C3C(=O)CC4C(C)(C)C(O)CC[C@]4(C)C3C(=O)C[C@]12C (stereo partly specified) | 3% |
| C/C(=N\NC(=O)c1ccc(Br)cc1)C1C(=O)c2ccccc2C1=O | 39.9% |
| COc1cccc(N2CC(C)Cn3c2nc2c3c(=O)n(CCN3CCOCC3)c(=O)n2C)c1 (stereo unspecified) | 2.83% |
| COc1ccc2[nH]c(=O)c(NC(N)=S)nc2c1 | 16.1% |
| Clc1cnc(N/N=C/c2cccs2)c(Cl)c1 | 4.04% |
| CCCc1cc(=O)oc2cc(OCC(=O)N(C)C)c(Cl)cc12 | -0.86% |
| COc1cc(OC)c2c(C)cc(=O)oc2c1C(CCN1CCN(c2ccccc2)CC1)c1ccc2c(c1)OCO2 (stereo unspecified) | 1.4% |
| O=C(NCc1cccs1)C1CCCN(S(=O)(=O)c2ccc(Br)s2)C1 (stereo unspecified) | 18.8% |
| O=C(Nc1nnc(C2CC2)s1)C1CCCO1 (stereo unspecified) | -7.06% |
| CCOC(=O)N(C)OC(=O)Nc1ccc(Cl)c(Cl)c1 | 24% (active) |
| C/C(Cl)=C\Cn1c(O)c(N=O)c2ccccc21 | -2.4% |
| NC(=O)N/N=C/c1ccc(-c2ccc([N+](=O)[O-])cc2)o1 | 2.91% |
| COc1ccc2nc(SCC(=O)N3CCCCC3)c(C#N)cc2c1 | 19.1% |
| COC(=O)[C@H](CC(C)C)NC(=O)NCc1ccc(Cl)cc1 | 5.26% |
| CC12CC(NC(=O)N1CCc1ccccc1)c1ccccc1O2 (stereo unspecified) | 4.6% |
| O=C(COc1cccc2cccnc12)N/N=C/c1ccccc1O | -2.77% |

| SMILES | inhibition |
| --- | --- |
| Cc1cccc(N2CCN(Cc3cnc(Cl)s3)CC2C)c1 (stereo unspecified) | 3.39% |
| COc1cc2nc(C3CCC3)n(NC(=O)c3ccco3)c(=O)c2cc1OC | 11.3% |
| COc1ccc(NC(=O)C23CC4CC(C2)CC(c2ccccc2)(C4)C3)c(OC)c1 | -2.32% |
| CSc1nnc2c3cc(C)ccc3n(Cc3ccccc3)c2n1 | 1.58% |
| CC(=O)N1N=C(c2ccc(C)cc2)CC1c1ccco1 (stereo unspecified) | 6.1% |
| C=CCNC(=S)N1CCC(C(=O)c2ccc(OC)cc2)CC1 | 8.35% |
| CSc1cc(-c2ccc(Cl)cc2)[nH]c(=O)c1C#N | 0.84% |
| Cc1oc(C)c2c(=O)ccc3c(c12)OC(N)=C(C#N)C3c1ccc(F)cc1 (stereo unspecified) | 3.21% |
| Cc1cn(-c2ccccc2)c(C)c1/C=N\Nc1nc(N2CCOCC2)nc(N2CCOCC2)n1 | 4.34% |
| Cc1cc[n+](-c2nc3ccccc3nc2C(=C=[N-])C#N)cc1 | 4.51% |
| COc1cc(/C=C/C(=O)O)ccc1OS(=O)(=O)c1ccc(C)cc1 | 0.48% |
| O=C(NCc1cccs1)C1CCN(S(=O)(=O)c2cccc3cccnc23)CC1 | 45.9% (active) |
| COc1ccc(S(=O)(=O)N(NC2=NS(=O)(=O)c3ccccc32)C(=O)C(C)C)cc1 | 9.06% |
| O=C(CN1CCOCC1)Nc1c(-c2ccccc2)c2cc(Br)ccc2[nH]c1=O | 28.2% (active) |
| Cc1ccc(-c2ccc(/C=N\NC(=O)c3cc4c(ccc5ccccc54)o3)o2)cc1[N+](=O)[O-] | 2.34% |
| COc1ccc(NC(=O)C2CCCN2C(=O)Nc2cccc(F)c2)cc1 (stereo unspecified) | 6.92% |
| O=C(CNC(=O)c1ccc(S(=O)(=O)N2CCCC2)cc1)N/N=C/c1ccc(Cl)cc1 | 3.87% |
| O=C(NC1CCN(C(=S)NCc2ccco2)CC1)c1ccc(F)cc1 | 14.1% |
| CC(=O)c1ccccc1OC(=O)c1c(F)cccc1F | 3.59% |
| COc1ccc2ccccc2c1/C=N/O | 6.62% |
| c1ccc(NC2=Nc3cccc4cccc2c34)cc1 | 1.68% |
| O=C(NCc1cccs1)c1nn2cccnc2c1Cl | 12.7% |
| CC1CCCCN1Cc1c(O)ccc2c(=O)c(-c3nc4ccccc4s3)c(N)oc12 (stereo unspecified) | 17.1% |

| SMILES | inhibition |
| --- | --- |
| O=C(N/N=C/c1ccc(-c2cccc([N+](=O)[O-])c2)o1)c1ccc([N+](=O)[O-])cc1 | 2.39% |
| CCN(CC)c1ccc(/C=C2/C(=O)N(c3ccc([N+](=O)[O-])cc3)N=C2N2CCOCC2)cc1 | -6.76% |
| COc1ccc(Nc2nc3ccccc3nc2NS(=O)(=O)c2cccs2)cc1 | 10.1% |
| CSc1nc2c(c(=O)n1C)SC(C)C2 (stereo unspecified) | 1.34% |
| COc1ccccc1/C=C1\SC(=S)N(N2C(=O)CCCC2=O)C1=O | 3% |
| N=C1/C(=C\c2ccc(-c3cc(Cl)cc(Cl)c3)o2)C(=O)N=C2SC=C(c3ccccc3)N12 | -3.79% |
| O=C(O)C1C2C=CC(C2)C1C(=O)NCc1ccccn1 (stereo unspecified) | -0.69% |
| CCOc1cc(/C=C(/C#N)c2nc3ccccc3[nH]2)ccc1Oc1ccc([N+](=O)[O-])cn1 | 1.44% |
| CCOc1cc(N2CCOCC2)c(OCC)cc1NC(=O)c1ccc(S(C)(=O)=O)cc1 | 9.02% |
| CC(C)CC(C(=O)NCc1ccccn1)N1C(=O)c2ccccc2C1=O (stereo unspecified) | 13.1% |
| Cn1cnnc1Sc1ccc(C(=O)OCC(=O)Nc2cc(Cl)cc(Cl)c2)cc1[N+](=O)[O-] | 3.75% |
| CCSc1nnc(NC(=O)CSc2c(Cl)cccc2Cl)s1 | 4.43% |
| CCCc1n(CC(O)COCc2ccccc2)c2ccccc2[n+]1C (stereo unspecified) | 6.5% |
| CNC(=O)c1ccc(-c2ccccc2)s1 | 1.69% |
| COC(=O)/C(N=Nc1cccc(C(F)(F)F)c1)=C(\C)O | 8.29% |
| O=C1Nc2ccc(F)cc2C12Nc1ccccc1-c1nnc(SCc3ccccc3Cl)nc1O2 (stereo unspecified) | 14.4% |
| O=[N+]([O-])c1ccc(C[n+]2cc(-c3ccccc3)n3c2CCCCC3)cc1 | -1.78% |
| O=[N+]([O-])c1cc(S(=O)(=O)Nc2ccccc2)ccc1NCc1cccnc1 | 6.72% |
| Cc1ccc(-c2ccc(=O)n(CC(=O)Nc3cccc(C(=O)N4CCN(C)CC4)c3)n2)cc1 | 6.7% |
| CCNS(=O)(=O)c1ccc(CCC(=O)Nc2ccccc2)cc1 | 3.88% |
| COc1ccc(C2=NN(C(=O)CCC(=O)O)C(c3cccs3)C2)cc1 (stereo unspecified) | 6.04% |
| CS(=O)(=O)N1CCC(C(=O)NCc2ccc(F)cc2)CC1 | 12.5% |

— PubChem BioAssay AID1445 (SRMLSC, 2008)
